Sampled rows, rich in hits. Any-hit rate of the full collection: about 18%.
IL1B secr inh: qHTS for Inhibitors of Inflammasome Signaling: IL-1-beta AlphaLISA Primary Screen; THP-1 LPS/ATP IL-1B secretion, AlphaLISA, 16 h; stronger effect = lower value; activity change, % at 57.5 µM; actives 4.7% (n = 360,000); in the data active = activity change below about -50%; inconclusive = mostly about -30% to -49%
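Secreted IL-1B measured by AlphaLISA bead assay after 16 h compound exposure of THP-1 cells; compounds (final up to 57.5 uM) added 1 h before LPS (250 ng/mL) and ATP (1.25 mM) stimulation; lower signal means less secretion.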
HepG2 viability: qHTS for Inhibitors of TGF-b: Cytotox Counterscreen; actives 0.76% (n = 410,000); HepG2 CAGA-GFP viability, ATP luminescence, 18 h; Potency, µM (doses to about 46.1 µM), usual class: cytotoxic
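HepG2 CAGA-GFP cells (1000/well, DMEM with 1% FBS) received compound, then TGF-beta at 500 pg/mL final, and were incubated 18 hours at 37 degrees C. Viability was read by CellTiter-Glo luminescence. Media-only wells were set as complete cell-killing and DMSO as no toxicity.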
TDP1 cell CPT: qHTS for Inhibitors of human tyrosyl-DNA phosphodiesterase 1 (TDP1): qHTS in cells in presence of CPT | Potency, µM (highest dose often 46.2 µM), actives largely listed as inhibitors | chicken DT40 Tdp1-/-;hTDP1 cells + 20 nM CPT, ATP luminescence, 48 h | actives 12% (n = 420,000); also: nearly all actives have a fitted effect of over 55% in size
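Chicken DT40 Tdp1-/- cells complemented with human TDP1, 400 cells/well, exposed to compounds plus 20 nM camptothecin for at least 48 h at 37 C; viability read as ATP content by CellTiter-Glo luminescence.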
TDP1 inh: qHTS Assay for Inhibitors of Tyrosyl-DNA Phosphodiesterase (TDP1). recombinant TDP1, AlphaScreen DNA substrate cleavage. actives 0.28% (n = 350,000). Potency, µM (series often up to 130 µM), most hits filed as inhibitors. Tyrosyl-DNA phosphodiesterase 1 (Homo sapiens), Q9NUW8; also: nearly all actives have a fitted effect of over 40% in size
Target sequence (Q9NUW8 whole entry, looked up): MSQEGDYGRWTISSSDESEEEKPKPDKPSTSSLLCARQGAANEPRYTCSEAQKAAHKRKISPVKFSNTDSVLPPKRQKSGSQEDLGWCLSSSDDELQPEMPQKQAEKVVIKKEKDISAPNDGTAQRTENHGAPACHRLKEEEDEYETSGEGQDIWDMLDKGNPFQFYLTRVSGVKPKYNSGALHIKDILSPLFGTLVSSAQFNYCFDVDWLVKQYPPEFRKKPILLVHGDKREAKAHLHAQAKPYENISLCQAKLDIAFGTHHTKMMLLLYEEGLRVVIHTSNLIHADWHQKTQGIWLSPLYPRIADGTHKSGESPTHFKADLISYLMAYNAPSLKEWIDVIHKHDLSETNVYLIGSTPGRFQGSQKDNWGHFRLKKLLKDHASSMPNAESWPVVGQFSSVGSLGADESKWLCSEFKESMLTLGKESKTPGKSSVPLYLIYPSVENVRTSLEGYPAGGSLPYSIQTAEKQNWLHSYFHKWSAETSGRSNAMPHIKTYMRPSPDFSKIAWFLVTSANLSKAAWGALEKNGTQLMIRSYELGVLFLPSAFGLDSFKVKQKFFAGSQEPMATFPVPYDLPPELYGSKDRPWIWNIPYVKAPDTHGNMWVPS
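E. coli-derived human Tdp1, 1 nM final. Cpd preinc 15 min RT; substrate 15 nM final, 5 min RT; AS bead mix 10 ug/ml final, 10 min RT. Signal loss = tyrosine-FITC cleavage. No-enzyme wells = max signal.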
DT40 TDP1 no CPT: qHTS for Inhibitors of human tyrosyl-DNA phosphodiesterase 1 (TDP1): qHTS in cells in absence of CPT | DT40 Tdp1-/- hTDP1 cells, no CPT, ATP luminescence, 48 h | Potency, µM (top dose mostly 46.2 µM), hits mostly inhibitors | actives 15% (n = 420,000) | AID 686978, 2013; also: nearly all actives have a fitted effect of over 55% in size
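Readout: luminescence from CellTiter-Glo after 30 min in the dark at RT. Cells: DT40 Tdp1-/- with stable hTDP1, 400/well. Exposure: compounds alone, ≥48 hr, 37 °C.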
TGFb inhibitor: qHTS for Inhibitors of TGF-b | HepG2 CAGA-GFP TGF-b/SMAD3 reporter, GFP fluorescence, 18 h; TGF-beta stimulated, 500 pg/mL final | Potency, µM (series often up to 46.1 µM), hits mostly inhibitors | actives 1.2% (n = 410,000) | AID 588855, 2011; also: nearly all actives have a fitted effect of over 65% in size
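Per well, imaged GFP fluorescence of HEPG2 CAGA-GFP cells gives the signal; cells get compound, then TGF-beta (500 pg/mL final), 18 h at 37 degrees C; %Activity versus -TGF-beta and +DMSO controls.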
Each line names hits and unclear results; the compound was inactive in the other large screens; ! = not active in a repeat. Unless noted, calls follow the shape of the dose curve; as a rule, active = well fitted curve in the direction sought with a large enough effect; inconclusive = small, poorly fitted or top-dose-only effect, or another doubt; inactive = no such curve, though single readings can be large; an effect the other way counts as inactive or inconclusive.

Cc1cc(N2CCN(C(=O)c3ccco3)CC2)n2ncc(-c3ccccc3)c2n1	TDP1 cell CPT 23.1µM, DT40 TDP1 no CPT 16.4µM
COC(=O)c1cc(CSC(=N)N)ccc1OCCC(C)C	IL1B secr inh -85.2, TDP1 cell CPT inconclusive, DT40 TDP1 no CPT 23.1µM
O=C(Cn1nnc2ccccc2c1=O)N[C@@H](Cc1ccccc1)C(=O)O	none
COc1ccc(CCNC(=O)CSc2ccc3ccccc3c2)cc1OC	TDP1 cell CPT inconclusive, DT40 TDP1 no CPT inconclusive
Cc1cc(N2CCN(c3ccccc3)CC2)nc(-n2nc(C)cc2C)n1	TDP1 cell CPT 4.6µM, DT40 TDP1 no CPT 5.2µM, TGFb inhibitor inconclusive
CC(=O)Oc1cccc(/C=C2\C=C(c3ccc(C)cc3)OC2=O)c1	TDP1 cell CPT 18µM, DT40 TDP1 no CPT inconclusive
Cc1ccn2cc(-c3cccc(NC(=O)C(C)C)c3)nc2c1	TDP1 cell CPT 15µM, DT40 TDP1 no CPT 29µM
Cc1cc2oc(C(=O)Nc3ccc(S(=O)(=O)Nc4onc(C)c4C)cc3)cc(=O)c2cc1C	TGFb inhibitor inconclusive (no result: IL1B secr inh)
O=C(NCCC1=CCCCC1)C1CCC(CNS(=O)(=O)c2ccccc2)CC1 (configuration not stated)	DT40 TDP1 no CPT inconclusive
Cc1ccc(C2c3c(C)nn(-c4ccc([N+](=O)[O-])cc4)c3N=C3C(=O)Nc4ccccc4N32)cc1 (configuration not stated)	none (no result: IL1B secr inh, HepG2 viability, TDP1 cell CPT, DT40 TDP1 no CPT, TGFb inhibitor)
Cc1cc(SCC(=O)c2ccccc2)n2ncc(-c3ccccc3)c2n1	TDP1 cell CPT inconclusive, DT40 TDP1 no CPT 7.31µM
CCOC(=O)C1(C)CCN1C(=O)c1ccc(OC)c(F)c1 (configuration not stated)	none (no result: TDP1 inh)
O=C(CNC(=O)C1COc2ccccc2O1)N/N=C\c1cccc(O)c1 (configuration not stated)	none
COc1ccc(NC(=O)c2cc(C3CCCCN3C(=O)Cc3ccc(N(C)C)cc3)on2)c(C)c1 (configuration not stated)	TDP1 cell CPT 20.6µM, DT40 TDP1 no CPT inconclusive (no result: TDP1 inh)
CCCCNC(=O)C1(C)CCCCN1C(=O)c1ccc(F)c(C)c1 (configuration not stated)	TDP1 cell CPT inconclusive, DT40 TDP1 no CPT inconclusive (no result: TDP1 inh)
CCN(CC)C(=O)N1CCN(C)CC1	TDP1 cell CPT 1µM!, DT40 TDP1 no CPT inconclusive
COC(=O)c1c(C)oc2ccc(N(C(C)=O)S(=O)(=O)c3ccccc3)cc12	TDP1 cell CPT 15µM (no result: TDP1 inh)
CCCS(=O)(=O)NC(=O)C1(C)CCN(C(=O)c2ccc(F)c(Cl)c2)C1 (configuration not stated)	none (no result: TDP1 inh)
COc1cc2c(cc1OC)CN(C(=O)CCCOc1ccc(Cl)cc1Cl)CC2	IL1B secr inh inconclusive, TDP1 cell CPT 16µM, DT40 TDP1 no CPT 18µM, TGFb inhibitor inconclusive
COC(=O)c1c(C)oc(C)c1S(=O)(=O)N(Cc1ccccc1)C(C)C	TDP1 cell CPT 13µM, DT40 TDP1 no CPT 16µM
NS(=O)(=O)c1ccc(NC(=O)COc2cccc3ccccc23)cc1	DT40 TDP1 no CPT inconclusive
CC1CCN(C(=O)Cn2cc(SCc3cccc(F)c3)c3ccccc32)CC1	TDP1 cell CPT inconclusive, DT40 TDP1 no CPT inconclusive (no result: IL1B secr inh)
CC(C)OC(=O)C(C(=O)C(F)(F)F)c1cc(NS(=O)(=O)c2ccc3c4c(cccc24)C(=O)N3)ccc1O (configuration not stated)	TDP1 cell CPT 12µM, DT40 TDP1 no CPT inconclusive (no result: IL1B secr inh, TDP1 inh)
CC(=O)Nc1ccc(Sc2ncccc2C(=O)Nc2ccc(F)cc2)cn1	TDP1 cell CPT 9.2µM, DT40 TDP1 no CPT 7.3µM
COc1ccc(OC)c(CCNC(=O)c2cnn(-c3ccccc3)c2C2CCN(C(=O)OC(C)(C)C)CC2)c1	TDP1 cell CPT 13µM, DT40 TDP1 no CPT 23µM, TGFb inhibitor inconclusive (no result: IL1B secr inh)
Cc1cc(N2CCOCC2)n2ncc(-c3ccc(Cl)cc3)c2n1	none
COc1ccc(/C(C)=N/NC2=NCCN2)cc1Cl	IL1B secr inh -74 (no result: TDP1 inh)
COc1cc(C2CC(=O)c3c([nH]c(C(=O)OC4CCCC4)c3C)C2)cc(OC)c1OC (configuration not stated)	TDP1 cell CPT 1.6µM, DT40 TDP1 no CPT 1.8µM, TGFb inhibitor inconclusive (no result: IL1B secr inh)
CCc1cccc(C)c1NC(=O)CSc1nnc(CCCOc2ccc(Cl)cc2Cl)n1C	TDP1 cell CPT 23.1µM, DT40 TDP1 no CPT 14.6µM, TGFb inhibitor inconclusive
O=C(CCc1cn2ccccc2n1)NC1CCCc2c1cnn2-c1ccccc1F (configuration not stated)	none
Cc1ccc(C)c(CN2C(=O)CSc3ccc(C(=O)NCc4ccccc4)cc32)c1	TDP1 cell CPT 10.3µM, DT40 TDP1 no CPT 16.4µM (no result: IL1B secr inh)
COC(=O)COc1ccc(S(=O)(=O)Nc2cc([N+](=O)[O-])ccc2C)cc1	none
Fc1cccc(-n2ncc3c2ncn2nc(Cc4ccccc4)nc32)c1	none (no result: IL1B secr inh, TGFb inhibitor)
CCN(c1ccccc1)S(=O)(=O)c1cccc(C(=O)NCC(c2ccco2)N2CCCC2)c1 (configuration not stated)	TDP1 cell CPT inconclusive, DT40 TDP1 no CPT inconclusive, TGFb inhibitor inconclusive
Cc1csc(=O)n1CCC(=O)OCC(=O)N(C)c1c(N)n(Cc2ccccc2)c(=O)[nH]c1=O	none (no result: TDP1 inh)
O=C(NCCc1ccc(C(F)(F)F)cc1)C1CCC(=O)N(CCCc2ccccc2)C1 (configuration not stated)	TDP1 cell CPT inconclusive, DT40 TDP1 no CPT inconclusive
Cc1cc(C)n(-c2nc3ccccc3nc2NCCc2ccccc2)n1	DT40 TDP1 no CPT inconclusive, TGFb inhibitor inconclusive (no result: TDP1 inh)
Cc1ccc(S(=O)(=O)N2CCCC(C(=O)N3CCN(c4ccccc4)CC3)C2)cc1 (configuration not stated)	TDP1 cell CPT 18µM, DT40 TDP1 no CPT 18µM, TGFb inhibitor inconclusive
CC1=C(C(=O)Nc2ccccc2C)C(c2cccs2)n2nc(SCc3cc(C)ccc3C)nc2N1 (configuration not stated)	TDP1 cell CPT inconclusive, DT40 TDP1 no CPT 5.8µM (no result: IL1B secr inh)
CCCCNC(=O)C1(C)CCN1C(=O)c1ccc2c(c1)C(C)(C)CCC2(C)C (configuration not stated)	TDP1 cell CPT 20.6µM, DT40 TDP1 no CPT 13µM (no result: TDP1 inh)
CC1CCCCN1CCNC(=O)c1ccc2c(=O)n(CCc3ccccc3)c(=O)[nH]c2c1 (configuration not stated)	TDP1 cell CPT inconclusive, DT40 TDP1 no CPT inconclusive
COc1ccc(NC(=O)CC2C(=O)N(c3ccc(C)cc3)C(=O)N2C2CCCCC2)cc1 (configuration not stated)	none (no result: IL1B secr inh)
O=C(COc1ccccc1)Nc1nnc(SCc2cc(=O)c3ccccc3[nH]2)s1	DT40 TDP1 no CPT inconclusive (no result: IL1B secr inh)
C/C(=C\C(=O)c1ccccc1)Nc1ccc(O)cc1	DT40 TDP1 no CPT inconclusive
